Assay outcomes from PubChem.
FadD28 binding: M. tuberculosis FadD28 bisubstrate binding inhibition. FadD28 bisubstrate probe binding, fluorescence polarization. inhibition, % at 12.5 µM. 360,000 compounds, 0.22% hits. AID 588549; in the data active means inhibition above about 8.5%, passing the limit was not always enough; inconclusive means no clear call, values can overlap the other calls
TcdB inh: inhibitors of Clostridioides difficile toxin B glycohydrolase. AID 652162. P18177. TcdB glycohydrolase enzymatic assay, plate reader. inhibition, % at 9.99 µM. 350,000 compounds, 0.24% hits; in the data active means inhibition above about 10%
Mtb BioA inh: blocks M. tuberculosis BioA enzyme activity; purified M. tuberculosis BioA enzyme, plate reader; inhibition, % at 9.99 µM; 360,000 compounds, 0.096% hits; AID 602481; in the data active means inhibition above about 40%; inconclusive means no clear call, values can overlap the other calls
Mtb UGM inh: blocks M. tuberculosis UGM enzyme | P9WIQ1 | purified UGM, fluorescence polarization probe displacement | inhibition, % at 10 µM | 320,000 compounds, 0.06% hits | AID 504406; in the data active means inhibition above about 10%, passing the limit was not always enough; inconclusive means no clear call, values can overlap the other calls
Rv3671c inh: Rv3671c (M. tuberculosis) protease inhibition; AID 2606; 320,000 compounds, 0.048% hits; P9WHR9; inhibition, % at 5.96 µM; in the data active means inhibition above about 38%;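 further: extracellular domain of Rv3671c used as enzyme; 0% = enzyme with DMSO and 100% = no enzyme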
Target sequence (P9WHR9 whole entry, looked up, the tested form may be a part): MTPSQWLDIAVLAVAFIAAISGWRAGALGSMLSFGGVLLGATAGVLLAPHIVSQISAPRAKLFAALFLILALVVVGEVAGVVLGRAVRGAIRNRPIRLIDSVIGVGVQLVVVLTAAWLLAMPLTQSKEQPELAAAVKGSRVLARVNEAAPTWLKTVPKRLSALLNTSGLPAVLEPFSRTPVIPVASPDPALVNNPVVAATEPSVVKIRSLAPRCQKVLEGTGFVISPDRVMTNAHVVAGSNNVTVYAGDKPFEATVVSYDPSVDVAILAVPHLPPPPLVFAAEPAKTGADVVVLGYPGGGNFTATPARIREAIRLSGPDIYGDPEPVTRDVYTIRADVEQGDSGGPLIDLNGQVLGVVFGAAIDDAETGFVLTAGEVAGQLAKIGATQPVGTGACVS
RecA intein inh: blocks M. tuberculosis RecA intein splicing | P9WHJ3 | cell-free RecA intein splicing, fluorescence | inhibition, % (concentration not given with the values) | 290,000 compounds, 0.75% hits; in the data active means inhibition above about 30%; inconclusive means no clear call, values can overlap the other calls;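 further: 0% = vehicle wells and 100% = reference inhibitor control wells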
GFP chromophore: counter-screen: blocks GFP chromophore formation; shares compounds with RecA intein inh; 2,100 compounds, 83% hits; EC50, µM; cell-free GFP chromophore formation, fluorescence; call rule not given here
The depositor's hits bear a star; ? = inconclusive; · = no result given. A selection: hits, their analogues and other compounds. The true share with any hit is near 0.9%.

SMILES	FadD28 binding	TcdB inh	Mtb BioA inh	Mtb UGM inh	Rv3671c inh	RecA intein inh	GFP chromophore
CC(=O)N(Cc1ccc(F)cc1)C1=C(NCc2ccccc2)C(=O)c2ccccc2C1=O	-1	·	6	·	·	77*	5.9*
Cc1[nH]nc2c1C(c1ccsc1C)C(C#N)=C(N)O2 (stereo not given)	-3	·	·	4	2	48*	28*
O=C(CCl)N(c1ccccc1)c1ccccc1	-1	0	·	·	·	80*	22*
COc1ccc(C2C(O)C(c3c[nH]c4ccccc34)=NN2C(=O)CCl)cc1 (stereo not given)	-2	2	2	-1	29	87*	2.3*
CCOC(=O)N1CCN(S(=O)(=O)c2ccc(C(=O)NNc3nc4cc(C)cc(C)c4s3)cc2)CC1	3	·	0	-1	16	13	·
Cc1ccc(C)c(C(=O)CN2C(=O)NC3(CCCCCC3)C2=O)c1	-3	1	-3	·	·	·	·
Cc1cccc(NC(=O)CN2C(=O)N/C(=C/c3ccc(C)o3)C2=O)c1	3	·	-1	1	-2	-1	·
O=C1c2cc(CO)cc(O)c2C(=O)c2c(O[C@@H]3OC(CO)[C@@H](O)[C@@H](O)[C@@H]3O)cccc21 (stereo not given in full)	1	0	-1	0	-7	3	·
O=C1C=C(N(CCO)Cc2ccccc2)c2ccccc2C1=O	1	·	-1	·	·	88*	0.6*
CCOc1ccccc1C1C(C#N)=C(N)Nc2onc(-c3ccccc3)c21 (stereo not given)	-8	·	0	4	-14	78*	16*
CCCC(=O)N1CCC2(CC1)CN(C(=O)COC)[C@@H](CO)c1c2c2ccc(OC)cc2n1C	·	0	·	·	·	·	·
C[C@H](CO)N1C[C@H](C)[C@@H](CN(C)C(=O)Nc2ccc(C(F)(F)F)cc2)Oc2ccc(NS(=O)(=O)c3cccs3)cc2CC1=O	·	0	-1	·	·	·	·
CC1(C)c2ssc(=S)c2-c2ccccc2N1C(=O)CSC1=NCCS1	-1	·	0	-3	4	51*	4.6*
COc1ccc(NC(=O)/C(Cl)=C(/Cl)S(=O)(=O)Cc2ccccc2)cn1	-5	·	-1	·	·	76*	7.5*
CCn1c(=O)c([N+](=O)[O-])c(NCCN(C)C)c2ccccc21	-2	-4	·	-3	5	-7	·
COC(CN(C(=O)CCl)C(C(=O)NC1CCCCC1)c1ccc(Cl)cc1)OC (stereo not given)	-3	1	-2	-1	0	35*	34*
NC(=O)C1CCN(C2=C(Cl)C(=O)c3ccccc3C2=O)CC1	-4	·	2	3	-71	43*	0.54*
N#Cc1nccnc1S(=O)(=O)c1cccs1	·	1	·	2	0	68*	32*
Cc1noc(C)c1NC(=O)Nc1ccc2c(c1)C(=O)N([C@@H](C)CO)C[C@H](C)[C@H](CN(C)C(=O)C1CCCCC1)OCCCC[C@@H](C)O2	·	-1	2	·	·	·	·
COc1ccc(NC(=O)N(C)C[C@@H]2Oc3ccc(NS(=O)(=O)c4ccccc4)cc3CC(=O)N([C@H](C)CO)C[C@@H]2C)cc1	·	1	·	·	·	·	·
C[C@@H]1CCCCO[C@H](CN(C)S(=O)(=O)c2ccc(Cl)cc2)[C@@H](C)CN([C@@H](C)CO)C(=O)c2cc(NC(=O)CCC(F)(F)F)ccc2O1	·	0	-1	·	·	·	·
O=C(O)/C=C/C(=O)Nc1ccc(SC(F)(F)C(F)(F)C(F)(F)F)cc1	-7	-3	·	1	-6	67*	37*
COc1ccc(-c2ccc(OC)c([C@H]3[C@H]4C=CC[C@@H](C)[C@@H]4C(=O)N3Cc3ccccc3)c2)cc1OC	1	-5	1	4	-5	1	·
CN(C)S(=O)(=O)c1ccc(NC(=O)/C=C/c2ccccc2Cl)cc1	-12	·	·	·	-81	-1	·
O=C(Oc1ccc(N(C(=O)c2ccncc2)S(=O)(=O)c2ccc(Cl)cc2)cc1)c1ccncc1	-1	3	2	-4	-2	38*	33*
SMILES	FadD28 binding	TcdB inh	Mtb BioA inh	Mtb UGM inh	Rv3671c inh	RecA intein inh	GFP chromophore
O=C(NC1CCCCC1)C(c1cccnc1)N(C(=O)CCl)c1cccc(Cl)c1 (stereo not given)	-4	1	2	2	0	79*	5.9*
CC(=O)OCCN(C)c1cc(SC(C)C)c2nonc2c1[N+](=O)[O-]	0	-1	·	0	14	34*	>38
CC(C)CCn1c(Sc2nc3ccccc3o2)nc2c1c(=O)[nH]c(=O)n2C	-3	·	0	-1	-11	31*	5*
CCNC(=S)N/N=C/c1cn(Cc2ccc(F)cc2)c2ccccc12	-2	-1	·	0	10	-1	·
CN(C)C(=O)C[C@@H]1C=C[C@H](NC(=O)Nc2cccc(F)c2)[C@@H](CO)O1	·	-21	-2	·	·	·	·
COc1ccc(NC(=O)N(C)C[C@H]2Oc3ncc(C#C[C@H](C)O)cc3C(=O)N([C@@H](C)CO)C[C@H]2C)cc1	·	0	0	·	·	·	·
COc1cc(/C=C2\S/C(=N/S(=O)(=O)c3ccc(C)cc3)NC2=O)c([N+](=O)[O-])cc1OC	3	·	·	-1	19	-3	·
Cc1nc2ccccc2c2c1C(=O)N(Cc1cccnc1)C2=O	0	·	-1	2	-4	54*	0.81*
Cc1nn(-c2ccccc2)c2c1C(c1ccncc1)C(C#N)=C(N)O2 (stereo not given)	0	·	·	1	-3	38*	17*
Cc1[nH]n(-c2ccccc2)c(=O)c1C(C[N+](=O)[O-])c1ccccc1Cl (stereo not given)	-2	·	0	-2	-18	75*	15*
Cc1nc(Nc2ccc(O)cc2)c2c3c(sc2n1)CCCC3	0	-4	-1	1	3	30*	>38
O=C(COC(=O)/C=C/c1cccs1)Nc1ccc(F)cc1	0	0	-3	-1	7	·	·
O=C(OCn1ncc(Br)c(Br)c1=O)c1ccc(F)cc1	0	·	-1	-3	-5	73*	2.2*
CO[C@H]1CN(C)C(=O)c2ccc(NC(=O)c3cnccn3)cc2OC[C@@H](C)N(CC2CC2)C[C@H]1C	·	-1	·	·	·	·	·
O=C(C(Cl)Cl)N1c2ccccc2OCC1c1ccccc1 (stereo not given)	-3	·	0	0	0	72*	35*
CC(C)c1[nH]nc2c1C(c1cccs1)C(C#N)=C(N)O2 (stereo not given)	-6	·	0	1	-5	62*	28*
CC(=O)OCCNc1cc(N2CCN(C)CC2)c2noc3c2c1C(=O)c1ccccc1-3	3	1	-15	·	·	·	·
CCOC(=O)c1cc(-c2ccccc2)sc1NC(=O)c1ccc(OC)cc1	·	·	·	0	-1	-1	·
